# Measurements published in PubChem BioAssay AID1626 (SRMLSC, 2009).
# About 2,000 (0.91%) of roughly 220,000 compounds were called active. Roughly 2% stayed inconclusive and do not appear here. No stated cut-off is given here; in the data, inconclusive means inhibition above about 80% without an active follow-up result; inactive means below that; test concentration not stated here. Not all results are given here. Potency and affinity values are given separately.
# Experiment: M. tuberculosis H37Rv growth inhibitors, H37Rv strain (AID 1626);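 further: bacteria incubated seven days before Alamar blue readout; 0% = bacteria only wells and 100% = bacteria with antibiotic wells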
# Conditions: stronger effect = higher value, concentration not given here
row,SMILES,inhibition
1,CCCCCCN1C=C/C(=C\C=C(C#N)C#N)c2ccccc21,34.9% (inactive)
2,COc1ccccc1NC(=S)N(CCCN(C)C)Cc1cc2cc3c(cc2[nH]c1=O)OCO3,-2.36% (inactive)
3,CCOC(=O)CN1CC23C=CC(O2)C(C(=O)Nc2ccc(F)c(C)c2)C3C1=O (stereo unspecified),-11.9% (inactive)
4,CCCCNC(=O)COC(=O)c1ccc(C)c(NC(=O)c2ccco2)c1,-7% (inactive)
5,CCN1CCN(C(=O)C(=O)c2c(C)[nH]c3ccccc23)CC1,0.56% (inactive)
6,O=C(CSc1nnc(CCCN2C(=O)c3cccc4cccc(c34)C2=O)n1-c1ccccc1)N1CCN(CCO)CC1,-10.9% (inactive)
7,O=C1Nc2cc(Cl)cnc2N2CCCC12 (stereo unspecified),2.46% (inactive)
8,CCN(CC)CCCNC(=O)Cn1nc([N+](=O)[O-])c(Cl)c1C,-1.51% (inactive)
9,CC1CCN(c2c(NCc3ccc(C(=O)N4c5ccccc5CC4C)cc3)c(=O)c2=O)CC1 (stereo unspecified),7.17% (inactive)
10,Cc1ccc(CNC(=O)c2ccc(CNc3c(N4CCCC4)c(=O)c3=O)cc2)cc1,8.62% (inactive)
11,CCOC(=O)C1CCCN(C(=O)c2ccc(CNc3c(N4CCC(C)CC4)c(=O)c3=O)cc2)C1 (stereo unspecified),0.97% (inactive)
12,CC1CCN(C(=O)c2ccc(CNc3c(N4CCCC4)c(=O)c3=O)cc2)CC1,78.3% (inactive)
13,O=C(NCc1ccccc1)c1ccc(CNc2c(N3CCCC3)c(=O)c2=O)cc1,3.31% (inactive)
14,Cc1cccc(N2CCN(C(=O)c3ccc(CNc4c(N5CCC(C)CC5)c(=O)c4=O)cc3)CC2)c1C,73.1% (inactive)
15,O=[N+]([O-])c1ccc(N2CCC(O)CC2)nc1,-4.33% (inactive)
16,O=c1oc2ccccc2c(NCCO)c1[N+](=O)[O-],0.19% (inactive)
17,Cc1cc(C)cc(NC(=O)C2CCCC2)c1,-9.17% (inactive)
18,CCOC(=O)C1CCN(c2nc(-c3ccccc3)nc3c2oc2ccccc23)CC1,25.5% (inactive)
19,NC(=O)C1CCN(c2nc(-c3ccccc3)nc3c2oc2ccccc23)CC1,0.65% (inactive)
20,OCCN(CCO)c1nc(-c2ccccc2)nc2c1oc1ccccc12,0.94% (inactive)
21,O=C(O)C1CCN(c2nc(-c3ccccc3)nc3c2oc2ccccc23)CC1,2.63% (inactive)

row,SMILES,inhibition
1,COc1ccc(NC(=S)NCc2ccc(S(N)(=O)=O)cc2)c(OC)c1,6.58% (inactive)
2,O=C(NC1CCCC1)C(c1ccc(N2CCOCC2)cc1)N(Cc1ccccc1)C(=O)c1ccco1 (stereo unspecified),-11.4% (inactive)
3,O=c1c(C(c2ccccc2)c2c(O)nc3n(c2=O)CCCS3)c(O)nc2n1CCCS2,7.37% (inactive)
4,Cc1cc(C)c(S(=O)(=O)N2CCC(C(=O)NCc3ccc(Cl)cc3Cl)CC2)c(C)c1,4.79% (inactive)
5,O=S(=O)(c1ccccc1Br)N1CCC(O)(c2cccnc2)CC1,-4.98% (inactive)
6,CCOc1ccccc1NC(=O)C1CCCN(S(=O)(=O)c2ccc(OC)c(C)c2)C1 (stereo unspecified),-3.35% (inactive)
7,O=C(Nc1ccccc1)c1nc2ccccc2s1,27.8% (inactive)
8,O=C(Nc1nnc(-c2ccccc2)o1)Nc1ccc(F)cc1F,7.77% (inactive)
9,O=C(Nc1ccccc1)Nc1nnc(-c2ccccc2)o1,6.54% (inactive)
10,O=C(Nc1nnc(-c2cccnc2)o1)c1ccccc1Cl,4.74% (inactive)
11,NC(=O)c1oc2ccccc2c1NC(=O)c1nc2ccccc2s1,-3.12% (inactive)
12,O=C(Nc1ccc(F)cc1)Nc1nnc(-c2ccccc2)o1,-7.42% (inactive)
13,COc1ccc(CNC(=O)c2cnccn2)cc1,-0.78% (inactive)
14,COc1ccc(CCNC(=O)C2CCC(CNc3c(N4CCCC4)c(=O)c3=O)CC2)cc1OC (stereo unspecified),-2.59% (inactive)
15,COC(=O)[C@@H]1CCCN1Cc1c(C(=O)N2CCOCC2)nc2c(C)cccn12,-6.22% (inactive)
16,O=C(COc1ncnc2sccc12)N1CCN(C(=O)c2ccco2)CC1,-7.61% (inactive)
17,CC1(C)CC(N=Cc2c(O)n(Cc3ccc4c(c3)OCO4)c(=O)c3ccccc23)CC(C)(C)N1,15% (inactive)
18,O=c1c2ccccc2c(C=NCCCN2CCOCC2)c(O)n1Cc1ccc2c(c1)OCO2,4.72% (inactive)
19,O=C(c1ccccc1-n1cccc1)N1N=C(C(F)F)CC1(O)C(F)F (stereo unspecified),-5.84% (inactive)
20,Cc1ccc2occ(/C=N/NC(N)=S)c(=O)c2c1,-2.35% (inactive)
21,COc1cc(OC)cc(C(=O)/C=C2\Sc3ccccc3N2C)c1,-9.58% (inactive)

row,SMILES,inhibition
1,COc1ccc(C(=O)/C=C2\Sc3ccccc3N2C)cc1,-4.42% (inactive)
2,COc1ccc(CNC(=O)COC(=O)c2cncc(Br)c2)cc1,-4.32% (inactive)
3,Cc1nc2cc(O)ccc2n1C,-5.57% (inactive)
4,COc1ccc(CNC(=O)c2cc(-c3ccncc3)nc3c(C)cc(C)cc23)cc1OC,6.31% (inactive)
5,Cc1ccc(-c2cc(C(=O)Nc3cc(C)on3)c3ccccc3n2)cc1,6.46% (inactive)
6,COc1cccc(NC(=O)c2cc(-c3cccnc3)nc3c(Cl)cccc23)c1,-0.99% (inactive)
7,Cc1cc(NC(=O)c2cc(-c3cccnc3)nc3c(C)c(C)ccc23)no1,13.3% (inactive)
8,COc1ccc(N(C(C)C(=O)Nc2cccnc2)S(C)(=O)=O)cc1 (stereo unspecified),-6.21% (inactive)
9,Cc1cc(C)c2nc(N3CCC(C(=O)N4CCN(C(=O)c5ccco5)CC4)CC3)sc2c1,-2.47% (inactive)
10,O=C(NCc1cccc(Cl)c1)c1cc(COc2ccc3ncccc3c2)on1,58.2% (inactive)
11,COc1ccc(-n2nnc3c(=O)n(Cc4cccc(C)c4)cnc32)cc1,-11.3% (inactive)
12,CCSc1nnc(-c2ccc(Cl)cc2Cl)o1,4.11% (inactive)
13,CCCOC(=O)CSc1nnc(-c2ccccc2Cl)o1,42.3% (inactive)
14,CCOC(=O)CSc1ncc(-c2ccccc2)cn1,15% (inactive)
15,CCOC(=O)C(C)Sc1ncc(OC)c(Sc2ccc(Cl)cc2)n1 (stereo unspecified),7.19% (inactive)
16,CCOC(=O)C(C)Sc1ncc(-c2ccccc2)cn1 (stereo unspecified),-6.07% (inactive)
17,COc1ccccc1-c1nnc(SCC(=O)OC(C)C)o1,58.4% (inactive)
18,CCOC(=O)CSc1nnc(-c2cccc(Cl)c2)n1CC,-1.18% (inactive)
19,CC(C)OC(=O)CSc1nnc(-c2ccc(Cl)cc2Cl)n1N,-12.6% (inactive)
